Test results published in PubChem BioAssay (NCI).
Compounds without any hit were thinned out: in the full panel of roughly 83,000, 20% have a hit.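 Interpretation: 100, growth as untreated; towards 0, rising growth inhibition; 0, no net growth; 0 to -100, cell death. Compounds scoring below 10 were considered active.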 Activity calls are given as the source filed them.

These compounds were tested on T-47D breast (assay: NCI-60 one-dose screen, 48 h (100 = growth as untreated, 0 = no growth, -100 = all killed)). Details: 10 µM.

SMILES | growth
COc1cc(-c2nc3ccc(C)cc3[nH]2)ccc1OCc1nnc(-c2ccc(CC(C)C)cc2)o1 | 77.2% (inactive)
N#Cc1c(-c2ccccc2)nc(SCC(=O)N2CCOCC2)[nH]c1=O | 93.4% (inactive)
Brc1ccc(-c2cn3ccnc3c(-c3ccc(Br)cc3)n2)cc1 | 37.2% (inactive)
COc1cc(C2=Nc3c/c(=C\c4c(O)[nH]c5ccc(Cl)cc45)ccc3=N2)cc(OC)c1OC | 48.5% (inactive)
COc1cc(CSc2nc3ccc(Cl)cc3c(=O)n2-c2ccccc2)cc(OC)c1OC | 71% (inactive)
O=S(=O)(O)C1(O)CCCCC1 | 85.7% (inactive)
CCc1cc2n(n1)-c1ncc(C(=O)OC)cc1Oc1ccccc1-2 | 75.8% (inactive)
C/C(=N\NC(N)=S)C(C)(C)O | 57.1% (inactive)
COc1ccc(-c2cc(/C=C/C(=O)c3ccc(N)cc3)[nH]n2)cc1OC | 50.3% (inactive)
Nc1c(C(=O)NC2CCCCC2)sc2nc3c(cc12)C(=O)CCC3 | 94.2% (inactive)
CC(=O)n1nc(C(=O)OC(C)(C)C)c2cc(F)c(F)cc21 | 104% (inactive)
Nc1ccc2c(c1)Cc1cc(N)c(Cl)cc1-2 | 54.3% (inactive)
Cc1ccc2c3c(cccc13)-c1ccccc1C2=O | 84.9% (inactive)
Nc1cc(O)cc(O)c1 | 89% (inactive)
Fc1ccc(Nc2ccnc(N3CCN(c4ccnc5cc(Cl)ccc45)CC3)n2)cc1 | -0.414% (active)
N/C(=N\O)c1cn(C2OC(CO)C(O)C2O)c2ncnc(N)c12 (configuration not stated) | -7.04% (active)
COc1ccc(-c2nsc3c2NC(=O)CC3c2cccc(Cl)c2)cc1 (configuration not stated) | 35.3% (inactive)
CCCCCc1cc[n+](CC(=O)c2ccc(Cl)cc2)cc1 | 90.6% (inactive)
CC1(C)Cc2c(cn(Cc3ccccc3)c2-c2ccccc2)-c2oncc21 | 75.7% (inactive)
CCc1nn2c(-c3cc(OC)c(OC)c(OC)c3)c(-c3cc(OC)c(OC)c(OC)c3)nc2s1 | 81.4% (inactive)
CC1=CC2OC34COC3CC(OC(=O)C(F)(F)F)C4(C)C2(C)CC1 (configuration not stated) | 94.2% (inactive)
O=[N+]([O-])c1ccc(-c2nc(Cl)c3c(n2)CCCC3)o1 | 89.9% (inactive)
